Our source for the binding signal values is PMC7862700, “An all-to-all approach to the identification of sequence-specific readers for epigenetic DNA modifications on cytosine”.

Common to all, as to assay: DAPPL (digital affinity profiling via proximity ligation, sequencing); 10 mM Tris-HCl pH 7.5, 50 mM NaCl, 1 mM DTT, 4% glycerol, room temperature, 30 min; GST-TFs on glutathione beads, 16-mer random dsDNA library, 0.1% formaldehyde crosslink after washing; high values mean tight binding
One assay deals with T1, FLI1 (Homo sapiens, UniProt Q01543 1-452).
T1 sequence: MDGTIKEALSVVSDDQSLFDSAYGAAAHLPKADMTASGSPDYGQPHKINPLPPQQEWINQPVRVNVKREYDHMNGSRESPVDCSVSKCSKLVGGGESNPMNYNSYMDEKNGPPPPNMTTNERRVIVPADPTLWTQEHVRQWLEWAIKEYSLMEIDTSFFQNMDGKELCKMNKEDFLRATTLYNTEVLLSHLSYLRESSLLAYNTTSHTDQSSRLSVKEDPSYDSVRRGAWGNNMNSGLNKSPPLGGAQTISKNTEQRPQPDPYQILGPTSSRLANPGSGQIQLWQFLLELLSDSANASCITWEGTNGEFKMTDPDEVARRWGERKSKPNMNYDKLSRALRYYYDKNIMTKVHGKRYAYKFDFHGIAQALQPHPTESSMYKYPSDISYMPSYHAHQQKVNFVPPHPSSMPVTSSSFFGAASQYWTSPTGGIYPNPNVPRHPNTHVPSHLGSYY
Conditions: protein: recombinant; tags: N-terminal GST; dsDNA, one strand shown. Summed up: (§1)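 Each value of binding signal is a hexamer's read frequency for a factor divided by the same hexamer's frequency in the tag-only sample. Barcoded, bead-captured GST fusions of human transcription factors made in yeast were pooled with that sample and incubated with 200 nmole of a random double-stranded 16-mer DNA library in Tris/NaCl/DTT/glycerol buffer at room temperature for 30 min. Washing, 0.1% formaldehyde crosslinking, proximity ligation, PCR and Illumina NextSeq500 sequencing followed.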

For another assay, the target named is T2, ELK1 (Homo sapiens, UniProt P19419 1-428).
T2 sequence: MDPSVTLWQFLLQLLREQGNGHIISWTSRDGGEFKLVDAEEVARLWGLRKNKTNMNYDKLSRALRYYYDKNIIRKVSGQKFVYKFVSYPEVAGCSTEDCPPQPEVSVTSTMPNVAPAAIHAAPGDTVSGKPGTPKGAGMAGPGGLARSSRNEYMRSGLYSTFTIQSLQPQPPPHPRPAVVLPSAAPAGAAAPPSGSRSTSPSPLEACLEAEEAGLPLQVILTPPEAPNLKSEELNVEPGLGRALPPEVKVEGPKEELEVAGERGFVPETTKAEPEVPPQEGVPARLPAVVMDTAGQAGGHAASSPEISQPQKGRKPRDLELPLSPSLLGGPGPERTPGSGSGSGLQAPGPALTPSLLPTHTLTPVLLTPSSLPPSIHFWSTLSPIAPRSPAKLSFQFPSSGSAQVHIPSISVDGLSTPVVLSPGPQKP
Conditions: protein: recombinant; tags: N-terminal GST; dsDNA, one strand shown. A digest of the protocol: as §1

A further assay addresses T3, GABPA (Homo sapiens, UniProt Q06546 1-454).
T3 sequence: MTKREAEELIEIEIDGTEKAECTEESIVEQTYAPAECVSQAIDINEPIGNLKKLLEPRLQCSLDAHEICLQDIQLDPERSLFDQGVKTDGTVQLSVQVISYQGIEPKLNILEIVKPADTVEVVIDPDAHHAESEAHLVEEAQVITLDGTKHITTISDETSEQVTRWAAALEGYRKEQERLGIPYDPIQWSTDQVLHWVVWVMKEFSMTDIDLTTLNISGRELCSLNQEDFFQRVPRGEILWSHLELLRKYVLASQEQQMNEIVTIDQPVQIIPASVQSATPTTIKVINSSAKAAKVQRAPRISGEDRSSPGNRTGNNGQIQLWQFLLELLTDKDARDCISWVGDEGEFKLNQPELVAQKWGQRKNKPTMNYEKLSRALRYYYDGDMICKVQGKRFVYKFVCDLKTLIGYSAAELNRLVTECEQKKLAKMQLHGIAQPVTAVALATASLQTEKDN
To be noted: protein: recombinant; tags: N-terminal GST; dsDNA, one strand shown. A digest of the protocol:
as §1

In the next assay the target is T4, ERG (Homo sapiens, UniProt P11308 1-479).
T4 sequence: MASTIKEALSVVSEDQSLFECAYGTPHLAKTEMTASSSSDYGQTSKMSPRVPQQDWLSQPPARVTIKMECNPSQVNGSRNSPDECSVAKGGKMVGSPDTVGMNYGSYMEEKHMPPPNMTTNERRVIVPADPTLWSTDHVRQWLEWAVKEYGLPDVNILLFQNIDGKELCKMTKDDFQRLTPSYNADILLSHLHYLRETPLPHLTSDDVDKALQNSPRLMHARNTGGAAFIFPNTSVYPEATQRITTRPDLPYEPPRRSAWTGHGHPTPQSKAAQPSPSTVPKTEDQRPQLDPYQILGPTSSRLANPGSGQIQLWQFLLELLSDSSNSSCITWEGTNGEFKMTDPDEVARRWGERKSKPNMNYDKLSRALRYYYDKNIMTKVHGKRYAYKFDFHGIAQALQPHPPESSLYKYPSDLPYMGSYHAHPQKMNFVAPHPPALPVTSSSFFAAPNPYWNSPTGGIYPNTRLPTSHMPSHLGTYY
Conditions: protein: recombinant; tags: N-terminal GST; dsDNA, one strand shown. A digest of the protocol:
as §1

The target of a further assay is ELF1 (Homo sapiens, UniProt P32519 1-619). To be noted: protein: recombinant; tags: N-terminal GST; dsDNA, one strand shown. A digest of the protocol: as §1
The next assay concerns the target T5, EHF (Homo sapiens, UniProt Q9NZC4 1-300).
T5 sequence: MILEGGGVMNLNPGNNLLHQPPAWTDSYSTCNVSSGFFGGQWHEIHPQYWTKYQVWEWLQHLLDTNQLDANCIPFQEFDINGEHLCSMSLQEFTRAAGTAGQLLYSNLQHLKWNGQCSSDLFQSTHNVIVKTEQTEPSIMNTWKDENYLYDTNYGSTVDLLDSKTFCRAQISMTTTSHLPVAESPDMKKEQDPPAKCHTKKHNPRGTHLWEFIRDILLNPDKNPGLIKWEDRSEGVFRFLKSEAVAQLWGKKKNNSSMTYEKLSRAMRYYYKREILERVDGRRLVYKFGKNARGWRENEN
Conditions: protein: recombinant; tags: N-terminal GST; dsDNA, one strand shown. A digest of the protocol: as §1

The next assay deals with SPI1 (Homo sapiens, UniProt P17947 1-270). Conditions: protein: recombinant; tags: N-terminal GST; dsDNA, one strand shown. Summed up:
as §1

The target of a further assay is SPIB (Homo sapiens, UniProt Q01892 1-262). Conditions: protein: recombinant; tags: N-terminal GST; dsDNA, one strand shown. Summed up:
as §1

The target in a further assay is T6, ELK3 (Homo sapiens, UniProt P41970 1-407).
T6 sequence: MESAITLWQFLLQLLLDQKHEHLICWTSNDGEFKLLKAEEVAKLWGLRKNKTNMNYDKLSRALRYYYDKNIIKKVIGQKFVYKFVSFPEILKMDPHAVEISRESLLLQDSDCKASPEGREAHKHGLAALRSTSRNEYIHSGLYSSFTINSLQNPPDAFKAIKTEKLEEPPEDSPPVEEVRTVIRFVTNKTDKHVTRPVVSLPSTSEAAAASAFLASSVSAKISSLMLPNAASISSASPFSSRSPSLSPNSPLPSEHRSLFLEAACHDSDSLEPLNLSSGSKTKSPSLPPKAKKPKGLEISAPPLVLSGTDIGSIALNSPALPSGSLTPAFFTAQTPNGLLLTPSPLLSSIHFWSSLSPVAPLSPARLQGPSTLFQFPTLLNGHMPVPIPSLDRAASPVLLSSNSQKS
Conditions: protein: recombinant; tags: N-terminal GST; dsDNA, one strand shown. Summed up:
as §1

The next assay deals with T7, FEV (Homo sapiens, UniProt Q99581 1-238).
T7 sequence: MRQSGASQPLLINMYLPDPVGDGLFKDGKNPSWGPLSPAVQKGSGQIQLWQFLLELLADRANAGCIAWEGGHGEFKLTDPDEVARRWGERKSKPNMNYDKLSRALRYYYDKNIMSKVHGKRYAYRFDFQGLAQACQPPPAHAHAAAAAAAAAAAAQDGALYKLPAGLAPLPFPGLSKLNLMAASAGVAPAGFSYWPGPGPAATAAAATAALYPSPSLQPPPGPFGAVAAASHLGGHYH
Conditions: protein: recombinant; tags: N-terminal GST; dsDNA, one strand shown. Summed up:
as §1

The target of a further assay is ETV5 (Homo sapiens, UniProt P41161 1-510). Conditions: protein: recombinant; tags: N-terminal GST; dsDNA, one strand shown. Summed up:
as §1

A further assay concerns the target HSF1 (Homo sapiens, UniProt Q00613 1-529). Conditions: protein: recombinant; tags: N-terminal GST; chain copies: 3; dsDNA, one strand shown. Summed up: as §1
The target in the next assay is T8, SPIC (Homo sapiens, UniProt Q8N5J4 1-248).
T8 sequence: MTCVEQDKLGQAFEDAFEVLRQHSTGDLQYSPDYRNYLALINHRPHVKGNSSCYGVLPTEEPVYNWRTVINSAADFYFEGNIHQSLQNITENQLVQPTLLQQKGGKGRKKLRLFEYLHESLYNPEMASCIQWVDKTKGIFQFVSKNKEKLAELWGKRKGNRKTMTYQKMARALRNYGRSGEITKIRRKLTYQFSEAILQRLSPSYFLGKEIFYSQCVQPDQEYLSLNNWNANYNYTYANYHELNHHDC
Conditions: protein: recombinant; tags: N-terminal GST; dsDNA, one strand shown. A digest of the protocol:
as §1

Another assay has as its target ELF4 (Homo sapiens, UniProt Q99607 1-663). Conditions: protein: recombinant; tags: N-terminal GST; dsDNA, one strand shown. A digest of the protocol: as §1
The next assay has as its target T9, ELK4 (Homo sapiens, UniProt P28324-2 1-405).
T9 sequence: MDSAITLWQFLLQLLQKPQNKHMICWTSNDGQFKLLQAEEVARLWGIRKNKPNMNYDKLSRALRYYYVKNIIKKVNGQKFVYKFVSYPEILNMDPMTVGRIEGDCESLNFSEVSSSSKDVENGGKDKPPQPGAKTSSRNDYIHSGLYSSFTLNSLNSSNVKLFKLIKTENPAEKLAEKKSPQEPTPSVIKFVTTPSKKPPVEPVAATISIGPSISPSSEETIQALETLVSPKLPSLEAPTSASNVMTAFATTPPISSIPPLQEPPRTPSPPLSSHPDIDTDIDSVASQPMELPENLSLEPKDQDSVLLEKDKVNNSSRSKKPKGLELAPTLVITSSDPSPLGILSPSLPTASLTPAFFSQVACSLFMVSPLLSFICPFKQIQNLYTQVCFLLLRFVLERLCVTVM
To be noted: protein: recombinant; tags: N-terminal GST; dsDNA, one strand shown. A digest of the protocol:
as §1

In another assay the target is T10, ETV2 (Homo sapiens, UniProt O00321 1-342).
T10 sequence: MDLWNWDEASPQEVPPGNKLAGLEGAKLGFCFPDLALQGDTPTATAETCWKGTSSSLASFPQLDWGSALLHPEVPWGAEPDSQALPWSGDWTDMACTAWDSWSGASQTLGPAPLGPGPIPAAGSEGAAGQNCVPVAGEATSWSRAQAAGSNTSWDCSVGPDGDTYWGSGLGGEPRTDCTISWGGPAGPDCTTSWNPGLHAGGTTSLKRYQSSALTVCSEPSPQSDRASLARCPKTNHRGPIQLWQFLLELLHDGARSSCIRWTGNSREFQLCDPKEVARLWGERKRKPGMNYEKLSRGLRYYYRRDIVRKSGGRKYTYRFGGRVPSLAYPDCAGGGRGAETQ
To be noted: protein: recombinant; tags: N-terminal GST; dsDNA, one strand shown. A digest of the protocol: as §1

Another assay addresses T11, ELF3 (Homo sapiens, UniProt P78545 1-371).
T11 sequence: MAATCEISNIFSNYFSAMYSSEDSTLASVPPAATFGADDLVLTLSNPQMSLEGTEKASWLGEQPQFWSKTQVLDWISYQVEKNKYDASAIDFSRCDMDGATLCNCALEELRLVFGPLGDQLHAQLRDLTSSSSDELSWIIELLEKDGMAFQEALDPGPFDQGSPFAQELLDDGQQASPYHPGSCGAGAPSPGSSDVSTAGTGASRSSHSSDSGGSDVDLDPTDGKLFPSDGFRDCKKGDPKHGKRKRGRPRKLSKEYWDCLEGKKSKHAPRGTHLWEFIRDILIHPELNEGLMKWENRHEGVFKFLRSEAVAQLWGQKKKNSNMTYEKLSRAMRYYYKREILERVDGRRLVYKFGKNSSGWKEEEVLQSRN
Conditions: protein: recombinant; tags: N-terminal GST; dsDNA, one strand shown. Summed up: as §1

Another assay addresses CRX (Homo sapiens, UniProt O43186 1-299). Conditions: protein: recombinant; tags: N-terminal GST; dsDNA, one strand shown. A digest of the protocol: as §1
A further assay concerns the target ETV1 (Homo sapiens, UniProt P50549 1-477). To be noted: protein: recombinant; tags: N-terminal GST; dsDNA, one strand shown. Summed up:
as §1

Chain of ELF4 (Q99607 whole entry): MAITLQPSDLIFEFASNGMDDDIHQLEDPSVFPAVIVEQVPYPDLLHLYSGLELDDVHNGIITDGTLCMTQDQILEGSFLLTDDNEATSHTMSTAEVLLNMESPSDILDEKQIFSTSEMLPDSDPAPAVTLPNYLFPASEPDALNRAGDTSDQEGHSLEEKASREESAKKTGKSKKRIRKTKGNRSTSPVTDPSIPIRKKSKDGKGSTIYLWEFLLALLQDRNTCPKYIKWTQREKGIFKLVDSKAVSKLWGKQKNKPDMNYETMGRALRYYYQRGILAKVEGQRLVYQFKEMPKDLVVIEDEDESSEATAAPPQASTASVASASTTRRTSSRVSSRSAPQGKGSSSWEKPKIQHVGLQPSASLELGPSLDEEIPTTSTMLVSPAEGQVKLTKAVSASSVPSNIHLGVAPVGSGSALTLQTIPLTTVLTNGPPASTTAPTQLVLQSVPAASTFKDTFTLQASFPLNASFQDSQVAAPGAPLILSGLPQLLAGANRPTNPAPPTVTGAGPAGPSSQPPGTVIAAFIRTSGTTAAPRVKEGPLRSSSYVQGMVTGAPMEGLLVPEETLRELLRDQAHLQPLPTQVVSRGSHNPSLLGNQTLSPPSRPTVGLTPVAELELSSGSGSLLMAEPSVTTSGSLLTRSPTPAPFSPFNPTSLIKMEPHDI
Chain of ETV5 (P41161 whole entry): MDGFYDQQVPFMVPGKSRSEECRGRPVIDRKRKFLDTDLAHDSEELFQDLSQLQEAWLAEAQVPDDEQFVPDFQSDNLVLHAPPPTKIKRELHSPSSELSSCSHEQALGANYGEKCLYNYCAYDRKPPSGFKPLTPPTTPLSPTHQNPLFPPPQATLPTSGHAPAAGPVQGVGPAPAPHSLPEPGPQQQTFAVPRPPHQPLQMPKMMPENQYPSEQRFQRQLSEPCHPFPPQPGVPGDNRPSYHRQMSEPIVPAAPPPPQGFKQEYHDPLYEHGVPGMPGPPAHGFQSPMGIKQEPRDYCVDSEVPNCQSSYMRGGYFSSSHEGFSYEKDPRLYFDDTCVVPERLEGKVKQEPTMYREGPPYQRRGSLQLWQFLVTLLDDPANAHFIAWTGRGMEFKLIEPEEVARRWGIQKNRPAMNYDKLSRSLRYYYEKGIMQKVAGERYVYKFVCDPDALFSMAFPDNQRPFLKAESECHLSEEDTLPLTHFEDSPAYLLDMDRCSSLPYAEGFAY
Chain of HSF1 (Q00613 whole entry): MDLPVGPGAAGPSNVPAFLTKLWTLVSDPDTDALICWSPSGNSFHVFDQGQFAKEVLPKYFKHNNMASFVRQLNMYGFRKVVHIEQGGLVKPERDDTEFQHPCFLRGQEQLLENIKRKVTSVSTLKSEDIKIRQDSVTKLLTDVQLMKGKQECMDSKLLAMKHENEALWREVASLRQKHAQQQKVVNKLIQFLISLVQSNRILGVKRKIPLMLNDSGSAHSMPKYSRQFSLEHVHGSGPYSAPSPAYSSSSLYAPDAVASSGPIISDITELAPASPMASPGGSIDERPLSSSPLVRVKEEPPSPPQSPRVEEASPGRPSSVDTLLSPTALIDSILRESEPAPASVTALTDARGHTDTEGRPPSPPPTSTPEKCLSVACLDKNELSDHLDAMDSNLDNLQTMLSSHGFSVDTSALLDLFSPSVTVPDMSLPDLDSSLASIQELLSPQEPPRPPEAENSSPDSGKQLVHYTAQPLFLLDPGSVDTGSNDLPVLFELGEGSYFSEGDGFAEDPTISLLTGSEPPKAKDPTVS
Chain of ETV1 (P50549 whole entry): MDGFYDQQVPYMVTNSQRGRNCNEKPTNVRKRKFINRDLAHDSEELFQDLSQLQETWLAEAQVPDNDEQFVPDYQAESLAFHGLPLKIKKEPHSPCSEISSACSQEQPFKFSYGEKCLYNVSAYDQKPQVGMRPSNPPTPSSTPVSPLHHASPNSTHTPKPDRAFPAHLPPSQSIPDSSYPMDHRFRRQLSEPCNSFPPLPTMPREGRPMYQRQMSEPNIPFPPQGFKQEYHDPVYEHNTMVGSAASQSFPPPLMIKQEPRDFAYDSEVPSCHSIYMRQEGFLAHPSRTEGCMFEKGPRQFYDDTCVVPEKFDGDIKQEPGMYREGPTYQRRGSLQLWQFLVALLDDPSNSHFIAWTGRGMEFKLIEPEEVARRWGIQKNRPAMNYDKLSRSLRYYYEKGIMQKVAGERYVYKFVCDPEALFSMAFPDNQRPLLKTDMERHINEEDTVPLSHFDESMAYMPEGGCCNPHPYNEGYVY
Chain of ELF1 (P32519 whole entry): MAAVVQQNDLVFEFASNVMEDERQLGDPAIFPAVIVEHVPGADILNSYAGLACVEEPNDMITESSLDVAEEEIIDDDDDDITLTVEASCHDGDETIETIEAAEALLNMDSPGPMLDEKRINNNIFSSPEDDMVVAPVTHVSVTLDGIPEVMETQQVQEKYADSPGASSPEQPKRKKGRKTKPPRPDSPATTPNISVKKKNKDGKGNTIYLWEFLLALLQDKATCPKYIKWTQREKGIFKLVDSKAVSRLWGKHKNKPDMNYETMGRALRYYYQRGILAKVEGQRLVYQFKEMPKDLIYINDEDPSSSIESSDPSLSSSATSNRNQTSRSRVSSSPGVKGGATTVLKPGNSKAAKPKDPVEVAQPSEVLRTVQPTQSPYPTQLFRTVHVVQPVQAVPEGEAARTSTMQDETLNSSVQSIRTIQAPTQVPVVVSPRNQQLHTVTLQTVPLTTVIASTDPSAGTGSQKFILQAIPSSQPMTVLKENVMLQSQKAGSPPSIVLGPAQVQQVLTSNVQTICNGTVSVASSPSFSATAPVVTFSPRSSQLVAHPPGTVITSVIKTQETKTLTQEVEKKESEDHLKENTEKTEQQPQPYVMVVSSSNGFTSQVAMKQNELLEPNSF
Chain of SPIB (Q01892 whole entry): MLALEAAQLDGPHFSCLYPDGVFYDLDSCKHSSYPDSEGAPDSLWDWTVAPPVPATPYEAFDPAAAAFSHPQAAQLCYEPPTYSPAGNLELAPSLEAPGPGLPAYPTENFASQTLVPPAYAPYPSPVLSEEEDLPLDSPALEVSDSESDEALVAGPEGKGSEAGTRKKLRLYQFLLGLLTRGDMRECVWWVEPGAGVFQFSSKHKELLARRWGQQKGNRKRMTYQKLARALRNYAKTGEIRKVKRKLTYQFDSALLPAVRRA
Chain of CRX (O43186 whole entry): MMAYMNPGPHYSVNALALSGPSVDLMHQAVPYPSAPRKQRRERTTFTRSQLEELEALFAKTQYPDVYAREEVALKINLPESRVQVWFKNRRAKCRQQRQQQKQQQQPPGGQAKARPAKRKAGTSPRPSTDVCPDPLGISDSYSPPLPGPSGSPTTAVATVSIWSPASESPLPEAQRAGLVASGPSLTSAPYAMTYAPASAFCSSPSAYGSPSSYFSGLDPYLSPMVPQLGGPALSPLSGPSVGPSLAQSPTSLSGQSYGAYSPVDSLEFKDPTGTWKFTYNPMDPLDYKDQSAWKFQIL

Regarding CTCCTG, the binding signal with FLI1 is 1.66 fold enrichment (6-mer frequency, TF over GST control); with ELK1, 1.69 fold enrichment (6-mer frequency, TF over GST control); with GABPA, 1.74 fold enrichment (6-mer frequency, TF over GST control); with ERG, 1.51 fold enrichment (6-mer frequency, TF over GST control); with ELF1, 1.65 fold enrichment (6-mer frequency, TF over GST control); with EHF it was 1.33 fold enrichment (6-mer frequency, TF over GST control). Also, the binding signal in the assay with SPI1 is 1.58 fold enrichment (6-mer frequency, TF over GST control); with SPIB, 1.7 fold enrichment (6-mer frequency, TF over GST control); with ELK3, 1.73 fold enrichment (6-mer frequency, TF over GST control); in the assay with FEV it was 1.57 fold enrichment (6-mer frequency, TF over GST control); in the assay with ETV5, 1.71 fold enrichment (6-mer frequency, TF over GST control); in the assay with HSF1, 1.52 fold enrichment (6-mer frequency, TF over GST control). In addition, the binding signal with SPIC is 1.37 fold enrichment (6-mer frequency, TF over GST control); with ELF4, 1.65 fold enrichment (6-mer frequency, TF over GST control); in the assay with ELK4, 1.35 fold enrichment (6-mer frequency, TF over GST control); with ETV2, 1.62 fold enrichment (6-mer frequency, TF over GST control); with ELF3, 1.47 fold enrichment (6-mer frequency, TF over GST control); in the assay with CRX, 1.46 fold enrichment (6-mer frequency, TF over GST control). For the same sequence, the binding signal with ETV1 was 1.79 fold enrichment (6-mer frequency, TF over GST control).
